TMEM16A inh – blocks the mouse calcium-activated chloride channel TMEM16A; normalized B-score (activity score, 25-100; higher = stronger inhibition) at 10 µM; HEK293 TMEM16A/YFP iodide influx fluorescence, ionomycin; actives 1.2% (n = 310,000); Q8BHY3;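 active = ratio plate-corrected score three or more library SD toward inhibition, starting fluorescence score within five deviations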;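 also: score derived from kinetic fluorescence span divided by baseline fluorescence per well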
Target sequence (Q8BHY3 whole entry, looked up): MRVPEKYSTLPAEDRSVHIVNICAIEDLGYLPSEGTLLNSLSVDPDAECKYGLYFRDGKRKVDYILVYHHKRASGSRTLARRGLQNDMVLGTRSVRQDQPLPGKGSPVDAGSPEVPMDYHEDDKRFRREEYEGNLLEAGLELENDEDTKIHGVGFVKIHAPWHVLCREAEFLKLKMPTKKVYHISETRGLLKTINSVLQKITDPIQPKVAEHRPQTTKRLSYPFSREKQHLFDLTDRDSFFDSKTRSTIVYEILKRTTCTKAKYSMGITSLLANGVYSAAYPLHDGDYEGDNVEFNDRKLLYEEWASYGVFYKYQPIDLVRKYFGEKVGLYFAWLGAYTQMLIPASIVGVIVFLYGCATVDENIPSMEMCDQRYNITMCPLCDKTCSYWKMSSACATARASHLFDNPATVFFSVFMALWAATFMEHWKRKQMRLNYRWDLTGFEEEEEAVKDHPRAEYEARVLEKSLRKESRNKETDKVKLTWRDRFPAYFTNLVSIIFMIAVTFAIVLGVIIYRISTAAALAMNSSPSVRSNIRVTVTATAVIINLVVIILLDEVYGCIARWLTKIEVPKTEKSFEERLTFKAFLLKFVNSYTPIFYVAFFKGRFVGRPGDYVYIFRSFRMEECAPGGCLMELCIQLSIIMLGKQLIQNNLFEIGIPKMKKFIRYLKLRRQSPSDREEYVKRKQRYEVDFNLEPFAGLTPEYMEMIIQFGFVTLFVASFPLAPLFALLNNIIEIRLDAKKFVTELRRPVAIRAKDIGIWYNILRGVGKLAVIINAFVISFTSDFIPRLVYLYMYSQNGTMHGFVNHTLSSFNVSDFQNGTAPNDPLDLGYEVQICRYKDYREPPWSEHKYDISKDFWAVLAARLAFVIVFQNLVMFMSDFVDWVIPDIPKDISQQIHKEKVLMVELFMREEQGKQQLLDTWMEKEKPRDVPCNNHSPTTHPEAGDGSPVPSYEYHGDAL
CHT block – human CHT choline transport inhibition. CHT-expressing cells, membrane potential dye, choline response; stronger effect = lower value. B-score at 10 µM. actives 0.86% (n = 310,000);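 active = B-score over 3 SD under the library average, and starting fluorescence ratio not unusually high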;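 also: choline stimulus applied at its EC90 after an EC20 pre-addition; B-score computed on integrated fluorescence ratio after choline addition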
ANO1 activ – activators or potentiators of mouse TMEM16A chloride channel; Q8BHY3; HEK293 TMEM16A/YFP-H148Q/I152L, iodide quench fluorescence; stronger effect = lower value; B-score at 10 µM; actives 0.3% (n = 340,000); AID 623877;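 active = fluorescence-ratio B-score plate-corrected deviation score at least 3 library SD below zero, with starting fluorescence score within 5 deviations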;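 also: channel opened by trigger with iodide after compound preincubation; score built on the fluorescence ratio of max minus min over baseline; more negative score means more quench and so TMEM16A activation or potentiation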
CHT allo act – allosteric activators of human choline transporter CHT. actives 0.49% (n = 310,000). CHT-expressing cells, membrane potential dye, choline EC20; stronger effect = higher value; LV-AA mutant CHT in HEK293 cells. AID 488977. B-score at 10 µM;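 active = initial fluorescence not abnormally high and integrated response B-score, plate-corrected, over 3 SD above library mean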
TMEM16A reconf – TMEM16A (mouse) chloride channel inhibition, re-confirmation | inhibition, % at 10 µM | shares compounds with TMEM16A inh | HEK293 TMEM16A/YFP-H148Q, iodide quench fluorescence; ionomycin added to raise cell calcium | actives 39% (n = 2,300);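 active = mean duplicate percent inhibition, scaled so buffer wells are 0 and the reference blocker 100, over three buffer SD above buffer mean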
HEK293 Ca mobil – alters calcium mobilization in TMEM16A HEK293 cells, counter-screen; shares compounds with TMEM16A inh; TMEM16A/YFP HEK293, Fluo4 calcium mobilization; calcium response (% of ionomycin), % at 10 µM; actives 2% (n = 2,300);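 active = duplicate-averaged calcium signal over 20% of the ionomycin maximum, relative to buffer baseline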;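 also: each well's signal is peak minus trough fluorescence divided by its pre-addition baseline; 0% = buffer wells and 100% = ionomycin wells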
YFP-HEK293 quench – parental YFP-HEK293 iodide quench counter-screen activity | shares compounds with TMEM16A inh | 2,300 tested, under 10 active | YFP ratio F(max-min)/F0 at 10 µM | ionomycin;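 active = yellow fluorescent protein signal ratio exceeding the buffer control mean by over 5 SD of those controls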;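 also: ratio is mean of duplicate wells from kinetic YFP trace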
ClC-1 inh – selectivity of TMEM16A inhibitors: inhibition of rat ClC-1 chloride channel. CHO ClC-1-YFP, iodide influx fluorescence quench; iodide control reads 0, buffer control 100. 2,300 tested, under 10 active. AID 652236. shares compounds with TMEM16A inh. ratio percent, % at 10 µM;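 active = duplicate-mean ratio percent above the mean of iodide-only control wells, which defines zero, plus 5 of their SD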;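 also: higher percent means stronger block of ClC-1 iodide influx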
An asterisk follows results filed as active; i = inactive; . = no result given. An excerpt weighted towards active compounds, which were near 2.4% of everything screened.

SMILES	TMEM16A inh	CHT block	ANO1 activ	CHT allo act	TMEM16A reconf	HEK293 Ca mobil	YFP-HEK293 quench	ClC-1 inh
CC(C)N1CCc2c(sc(NC(=S)NC(=O)c3ccccc3)c2C#N)C1	i	i	i	i	.	.	.	.
CCOC(=O)C1=C(N)Oc2c(oc(CO)cc2=O)C1c1c(F)cccc1Cl (configuration not stated)	i	i	i	i	.	.	.	.
Fc1ccc(NC(=S)Nc2ccc(Cl)cc2Cl)cc1	100*	i	.	i	19.5%*	i	-1.07	-9.5
COc1ccc(-n2c(SCCC(=O)O)nnc2-c2ccncc2)cc1	100*	i	i	i	i	i	-1.17	2.0
COc1ccc(-c2nc3cc(NC(=O)Cc4ccc(OC)c(OC)c4)ccc3o2)cc1	100*	i	i	i	i	i	-0.951	-7.5
Cc1ccc(-c2nnc(CCC(=O)N(C)Cc3nccs3)o2)s1	i	i	i	i	.	.	.	.
CC1(C(=O)OCC(=O)Nc2ccc3ccccc3c2)CC1(Cl)Cl (configuration not stated)	25*	i	i	i	i	i	-0.806	-17.0
CC(OC(=O)Cn1c(C(F)(F)F)nc2ccccc21)C(=O)N1CCCc2ccccc21 (configuration not stated)	100*	i	i	i	i	i	-1.32	0.5
CCCN(CC(=O)Nc1cc(Cl)ccc1Cl)C(=O)/C=C/c1cc(OC)ccc1OC	.	.	i	.	.	.	.	.
CCn1c(SCC(=O)N=Nc2c(O)[nH]c3ccccc23)nnc1-c1ccc(C(C)(C)C)cc1	i	i	.	i	.	.	.	.
Cc1nc2ccc(F)cc2cc1C(=O)NC(C)C	100*	i	i	i	i	i	-1	-9.0
COC(=O)C(Cc1ccc(OC(=O)c2ccccc2Cl)cc1)N1Cc2ccccc2C1=O (configuration not stated)	100*	i	i	i	i	i	-1	-5.0
CCOC(=O)c1cccc(OCC(O)CNCCOc2ccccc2F)c1 (configuration not stated)	i	i	i	i	.	.	.	.
O=S(=O)(Nc1nc2ccccc2nc1N1CCN(c2ccccc2F)CC1)c1ccc(Cl)cc1	100*	i	i	i	38.0%*	i	-0.99	-10.5
c1ccc(-c2ccc(-c3nc(-c4ccccn4)no3)cc2)cc1	25*	i	i	i	i	i	-1.06	-0.5
O=C(CSC1=NCCS1)Nc1ccnc2ccccc12	100*	i	i	i	18.5%*	i	-1.15	-21.5
COc1ccc(NC(=O)COC(=O)Cc2c(F)cccc2Cl)cc1	i	i	i	i	.	.	.	.
O=C(CNC(=O)c1ccc(-c2ccccc2)cc1)Nc1cccc(CO)c1	.	.	i	.	.	.	.	.
NC(=O)c1c(NC(=O)CN2CCN(S(=O)(=O)c3ccccc3)CC2)sc2c1CCC2	i	i	i	i	.	.	.	.
COC(=O)c1ccc(COC(=O)CSCC(=O)Nc2ccc(C)cc2C)cc1	.	.	i	.	.	.	.	.
Cc1cc2n(n1)C(c1cn(-c3ccccc3)nc1C)Nc1c(C)cccc1-2 (configuration not stated)	i	i	i	i	i	i	-1.39	-5.0
Cc1cccc(C2NC(=O)c3ccccc3O2)c1 (configuration not stated)	i	i	i	i	.	.	.	.
O=C(O)/C(=C\c1c(C(=O)O)[nH]c2cc(Cl)cc(Cl)c12)c1ccccc1	i	i	i	i	.	.	.	.
Fc1ccc(CCNC(=S)Nc2ccc(F)c(Cl)c2)cc1	100*	i	-4.65*	i	37.0%*	i	-1.14	-14.5
Cc1ccc(C(=O)CSc2ncn[nH]2)cc1	i	i	i	i	.	.	.	.
SMILES	TMEM16A inh	CHT block	ANO1 activ	CHT allo act	TMEM16A reconf	HEK293 Ca mobil	YFP-HEK293 quench	ClC-1 inh
COc1ccc(C(=O)OCC(=O)N2C(C)CCCC2C)cc1S(=O)(=O)N1CCOCC1 (configuration not stated)	.	.	i	.	.	.	.	.
CN1CCN(c2ccc([N+](=O)[O-])cc2C(=O)N2CCCCC2)CC1	i	i	i	i	.	.	.	.
O=C(Nc1ccc(Cc2ccncc2)cc1)c1ccc(N2CCOCC2)c([N+](=O)[O-])c1	i	i	i	i	.	.	.	.
O=C1C=C(O)CC(c2ccc(Cl)c(Cl)c2)C1 (configuration not stated)	i	i	i	i	.	.	.	.
O=C(CN1CCN(Cc2ccc(F)cc2Cl)C1=O)NCCc1ccccc1	i	i	i	i	.	.	.	.
CC(=O)N1CCSc2ccc(S(=O)(=O)NCCc3ccc(Cl)cc3)cc21	100*	i	i	i	34.0%*	i	-0.86	-11.0
Cc1nc(N2CCN(Cc3ccccc3)CC2)nc2c1C(=O)CC(C)C2 (configuration not stated)	i	i	i	i	.	.	.	.
Oc1c(Br)cc(Cl)cc1C=Nc1ccc(N2CCOCC2)cc1	i	i	i	i	.	.	.	.
CC(Oc1ccc(C(=O)c2ccccc2)cc1)C(=O)Nc1ccc(S(N)(=O)=O)cc1 (configuration not stated)	100*	i	i	i	53.5%*	i	-0.699	-6.0
CCn1c(SCC(=O)Nc2ccc3c(c2)oc2ccccc23)nnc1-c1ccc(N)cc1	100*	i	i	i	i	i	-0.985	-5.0
Cc1ccsc1/C=N/n1cnc2sc(C)c(C)c2c1=O	i	i	i	i	.	.	.	.
CCCCN(CCCC)c1nc(-c2ccncc2)nc2ccccc12	i	i	i	i	.	.	.	.
O=C(CC12CC3CC(CC(C3)C1)C2)Nc1ccccc1N1CCOCC1	i	i	i	i	.	.	.	.
Cc1ccc(NC(=O)CNc2cccc(S(=O)(=O)N3CCCCC3)c2)cc1F	25*	i	i	i	i	i	-0.877	-7.5
COc1ccc(CCn2c(=S)[nH]c3cc(C(=O)NCc4ccco4)ccc3c2=O)cc1OC	25*	i	i	i	i	i	-0.911	-23.5
CS(=O)(=O)c1ccc(C(=O)OCC(=O)Nc2cccc(S(=O)(=O)N3CCCC3)c2)cc1	i	i	i	i	.	.	.	.
CCCNC(=O)COC(=O)c1cc(C)nc2ccccc12	i	i	i	i	.	.	.	.
CCN1CCN(CC(O)COC(C)C)CC1 (configuration not stated)	25*	i	i	i	i	i	-1.23	-14.0
COc1ccccc1N1CCN(C(=O)CSc2nnc3n2C(C)(C)Cc2ccccc2-3)CC1	25*	i	i	i	i	i	-1.09	-4.0

Screening data (PubChem)
